# Source: PubChem BioAssay
# Activity calls are given as the source filed them.
# Experiments:
# [1] = small molecules captured by biotinylated probe aFSTL3 – biochemical, small-molecule microarray, fluorescence 635/667, stem cell growth factor project, primary screen (AID 1064); conditions: higher = more signal;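 further: measures binding of the biotinylated anti-FSTL3 antibody to printed compounds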
# [2] = binders from COS7 lysate, DM2A8 probe, primary screen, torsin A project, cell lysate, small-molecule microarray, fluorescence 635/667 (AID 1065); conditions: higher = more signal, COS7 lysate expressing mutant human TOR1A
# [3] = small molecules captured by biotinylated probe aFGF2 – biochemical, small-molecule microarray, fluorescence 635/667, stem cell growth factor project, primary screen (AID 1067); conditions: higher = more signal;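 further: measures binding of biotinylated aFGF2 protein to printed compounds on slides; z-score merges feature fluorescence and signal-to-noise across triplicate slides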
# [4] = small molecules captured by biotinylated probe aFGF10 – biochemical, small-molecule microarray, fluorescence 635/667, stem cell growth factor project, primary screen (AID 1071); conditions: higher = more signal;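 further: score merges 667 nm spot intensity and signal to noise from triplicate slides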
# [5] = target: Neurogenic locus notch homolog protein 2 (Homo sapiens) (UniProt Q04721); assay: small molecules binding Notch2 protein – biochemical, small-molecule microarray, 635 nm fluorescence, stem cell growth factors, primary screen (AID 1073); conditions: higher = more signal
# Sequence of Neurogenic locus notch homolog protein 2 (Homo sapiens) (Q04721 whole entry, looked up, canonical isoform): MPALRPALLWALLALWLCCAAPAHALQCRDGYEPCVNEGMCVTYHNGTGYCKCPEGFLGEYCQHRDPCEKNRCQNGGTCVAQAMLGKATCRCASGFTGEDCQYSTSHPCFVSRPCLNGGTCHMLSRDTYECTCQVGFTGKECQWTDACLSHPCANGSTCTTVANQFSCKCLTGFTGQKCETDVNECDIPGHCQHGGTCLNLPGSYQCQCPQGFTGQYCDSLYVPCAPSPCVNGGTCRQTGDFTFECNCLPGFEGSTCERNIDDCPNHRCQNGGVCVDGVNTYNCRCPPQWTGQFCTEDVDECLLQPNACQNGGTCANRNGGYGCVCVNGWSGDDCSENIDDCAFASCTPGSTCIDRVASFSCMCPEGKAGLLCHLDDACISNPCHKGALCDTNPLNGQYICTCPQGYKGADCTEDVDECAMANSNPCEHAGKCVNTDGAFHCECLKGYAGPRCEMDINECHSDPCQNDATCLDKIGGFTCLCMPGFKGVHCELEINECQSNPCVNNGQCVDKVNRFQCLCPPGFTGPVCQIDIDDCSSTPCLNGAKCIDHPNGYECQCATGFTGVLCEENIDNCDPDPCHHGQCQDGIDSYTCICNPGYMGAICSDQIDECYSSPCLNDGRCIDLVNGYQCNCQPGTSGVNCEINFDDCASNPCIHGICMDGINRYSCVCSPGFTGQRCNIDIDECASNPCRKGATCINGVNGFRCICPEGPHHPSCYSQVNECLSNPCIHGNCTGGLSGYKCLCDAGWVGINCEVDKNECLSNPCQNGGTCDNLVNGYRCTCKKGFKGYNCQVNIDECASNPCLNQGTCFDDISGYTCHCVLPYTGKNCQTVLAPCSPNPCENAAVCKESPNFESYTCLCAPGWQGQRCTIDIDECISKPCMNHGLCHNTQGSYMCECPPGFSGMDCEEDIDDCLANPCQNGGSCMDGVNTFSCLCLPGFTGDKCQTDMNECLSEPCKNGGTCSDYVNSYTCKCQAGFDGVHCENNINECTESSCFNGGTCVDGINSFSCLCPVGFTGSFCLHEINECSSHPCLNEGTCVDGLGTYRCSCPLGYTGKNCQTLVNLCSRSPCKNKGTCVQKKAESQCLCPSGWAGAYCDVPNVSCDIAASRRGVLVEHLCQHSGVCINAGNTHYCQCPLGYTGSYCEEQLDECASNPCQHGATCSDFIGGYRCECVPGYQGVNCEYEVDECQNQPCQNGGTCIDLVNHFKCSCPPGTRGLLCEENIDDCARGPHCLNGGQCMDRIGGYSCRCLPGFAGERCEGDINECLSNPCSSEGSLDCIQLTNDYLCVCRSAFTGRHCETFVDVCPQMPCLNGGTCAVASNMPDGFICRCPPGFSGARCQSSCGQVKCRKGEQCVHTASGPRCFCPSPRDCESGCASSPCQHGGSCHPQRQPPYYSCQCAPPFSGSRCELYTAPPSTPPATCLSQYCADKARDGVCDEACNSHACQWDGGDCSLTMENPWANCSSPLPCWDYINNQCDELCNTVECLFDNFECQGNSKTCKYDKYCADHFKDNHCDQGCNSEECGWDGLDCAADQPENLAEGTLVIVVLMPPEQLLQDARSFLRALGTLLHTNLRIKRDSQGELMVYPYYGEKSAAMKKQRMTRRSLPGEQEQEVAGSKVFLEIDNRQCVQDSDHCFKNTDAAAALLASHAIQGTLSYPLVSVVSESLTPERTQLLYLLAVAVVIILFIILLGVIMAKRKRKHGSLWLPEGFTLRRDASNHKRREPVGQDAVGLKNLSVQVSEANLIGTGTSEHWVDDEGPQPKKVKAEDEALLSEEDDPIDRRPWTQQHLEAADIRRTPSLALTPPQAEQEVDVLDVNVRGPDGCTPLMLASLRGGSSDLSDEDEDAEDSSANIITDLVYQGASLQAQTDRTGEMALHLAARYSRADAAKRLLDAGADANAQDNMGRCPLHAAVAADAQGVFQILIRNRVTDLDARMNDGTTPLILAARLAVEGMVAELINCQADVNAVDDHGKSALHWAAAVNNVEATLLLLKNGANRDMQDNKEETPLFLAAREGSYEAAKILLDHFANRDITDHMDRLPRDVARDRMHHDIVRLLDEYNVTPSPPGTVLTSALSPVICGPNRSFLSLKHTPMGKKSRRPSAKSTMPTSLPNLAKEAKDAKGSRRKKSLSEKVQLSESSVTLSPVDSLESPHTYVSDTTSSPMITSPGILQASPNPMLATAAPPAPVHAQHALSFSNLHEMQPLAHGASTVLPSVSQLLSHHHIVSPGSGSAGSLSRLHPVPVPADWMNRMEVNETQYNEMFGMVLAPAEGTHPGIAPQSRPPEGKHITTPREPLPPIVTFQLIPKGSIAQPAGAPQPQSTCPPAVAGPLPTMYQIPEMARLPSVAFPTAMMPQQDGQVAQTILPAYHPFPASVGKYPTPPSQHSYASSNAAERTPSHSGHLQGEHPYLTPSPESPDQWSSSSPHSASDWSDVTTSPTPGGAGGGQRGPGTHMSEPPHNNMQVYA
# [6] = target: Pro-neuregulin-1, membrane-bound isoform (Homo sapiens) (UniProt Q02297); assay: small molecules binding neuregulin-1 protein – biochemical, small-molecule microarray, fluorescence 635/667, psychiatric disease protein project, primary screen (AID 1075); conditions: NRG1 binding, 635 nm fluorescence, higher = more signal;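 further: score combines 667 nm spot fluorescence with signal to noise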
# Sequence of Pro-neuregulin-1, membrane-bound isoform (Homo sapiens) (Q02297 whole entry, looked up, the tested form may be a part, canonical isoform): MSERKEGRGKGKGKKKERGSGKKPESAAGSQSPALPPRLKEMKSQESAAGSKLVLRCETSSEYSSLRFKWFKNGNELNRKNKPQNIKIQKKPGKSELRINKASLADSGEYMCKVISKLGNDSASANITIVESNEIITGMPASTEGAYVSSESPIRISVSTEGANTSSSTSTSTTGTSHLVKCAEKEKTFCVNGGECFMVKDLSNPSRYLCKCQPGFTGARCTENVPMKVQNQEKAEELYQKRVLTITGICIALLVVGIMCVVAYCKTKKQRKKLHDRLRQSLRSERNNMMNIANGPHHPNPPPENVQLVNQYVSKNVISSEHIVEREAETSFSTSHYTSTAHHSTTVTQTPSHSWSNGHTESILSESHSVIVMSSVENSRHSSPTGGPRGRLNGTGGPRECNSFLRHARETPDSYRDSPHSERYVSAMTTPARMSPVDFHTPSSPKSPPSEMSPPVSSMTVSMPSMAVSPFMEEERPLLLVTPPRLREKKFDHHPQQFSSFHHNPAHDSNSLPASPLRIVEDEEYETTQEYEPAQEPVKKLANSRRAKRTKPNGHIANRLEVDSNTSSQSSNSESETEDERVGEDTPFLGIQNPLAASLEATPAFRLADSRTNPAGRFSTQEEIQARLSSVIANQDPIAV
# [7] = test system: Neuregulin-1 EGF-like domain; assay: small molecules binding NRG1 EGF domain – biochemical, small-molecule microarray, 635 nm fluorescence, primary screen (AID 1081); conditions: higher = more signal;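 further: binding of the protein to compounds printed on small-molecule microarray slides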
# [8] = FRG1 expression reporter modulators in myotubes – cell-based, C2C12 myotubes, firefly/Renilla luciferase, luminescence, FRG1 inhibition for FSHD, primary screen (AID 1084); conditions: FRG1 promoter luciferase, higher = more signal, called active from +8 up or from −8 down
# [9] = small molecules captured by biotinylated probe aFST – biochemical, small-molecule microarray, fluorescence 635/667, stem cell growth factor project, primary screen (AID 1086); conditions: higher = more signal;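 further: score merges 667 nm fluorescence with signal-to-noise of each printed compound spot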
# [10] = binders of probe aHhip on microarray, primary screen, stem cell growth factor project, biochemical, small-molecule microarray, fluorescence 635/667 (AID 1087); conditions: higher = more signal;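 further: score merges spot fluorescence at 667nm with spot signal to noise ratio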
SMILES,composite z-score [1],composite z-score [2],composite z-score [3],composite z-score [4],composite z-score [5],composite z-score [6],composite z-score [7],z-score [8],composite z-score [9],composite z-score [10]
COc1ccc([Si](C)(C)[C@H]2[C@H](CCO)O[C@@]3(C(=O)N(Cc4ccc(NC(=O)[C@H](C)O)cc4)c4ccccc43)[C@@H]2C)cc1,-0.184,0.485,-0.0508,0.663,1.19,1.54,1.19,-4.06 (inactive),0.292,0.0401
NC(=O)N1C(=O)C2C(C1=O)C1C=C(CCCO)C2C(c2ccc(CN3CCCC3)cc2)N1Cc1cc2c(cc1Br)OCO2 (stereo not given),0.117,0.19,-0.0909,-0.0906,-0.362,-0.311,0.626,-0.905 (inactive),-0.369,-0.476
CN1C(=O)C2C(C3CC3)C=C3CN(Cc4cccc(Cl)c4)[C@@H]([C@@H](O)Cc4ccccc4)C3C2C1=O (stereo not given in full),-0.357,0.268,-0.229,0.0719,0.999,1.03,1.23,-1.31 (inactive),-0.156,0.0854
C=C(/C(=C/C[C@@H](OC(C)=O)c1cccc(OCCO)c1)c1cnc2ccccc2c1)C(C)C,-0.121,0.197,-0.0242,0.76,0.693,0.41,1.08,2 (inactive),0.0752,-0.0645
O=C1N(CCS(=O)(=O)c2ccccc2)c2ccccc2C[C@]12N=C(c1ccc(OCCCO)cc1)O[C@@H]2c1ccccc1,0.227,0.335,0.0605,-0.122,1.15,0.333,1.23,-0.253 (inactive),0.734,0.0053
OCCCC1=CC(c2ccc(CN3CCCC3)cc2)N(Cc2cccc(OC(F)(F)F)c2)CC1 (stereo not given),0.373,0.134,-0.0853,0.0263,-0.546,0.0603,0.0735,0.372 (inactive),-0.176,-0.236
O=C1C[C@@](C(=O)NCc2ccccc2)(c2ccc([N+](=O)[O-])cc2)[C@@H](c2ccc(CO)cc2)N1C1CCCCC1,-0.709,0.858,-0.101,0.104,0.324,1.4,1.31,-1.47 (inactive),0.117,-0.158
COc1ccc(C(O)C2C=CC3C(=O)N(C)C(=O)C3N2N(c2ccccc2)c2ccccc2)cc1 (stereo not given),0.967,1.17,0.0148,0.209,1.41,0.941,1.22,0.57 (inactive),0.982,0.0972
CCOC(=O)C1=C[C@@H](C(C)(C)C)N(S(=O)(=O)c2ccc(C)cc2)[C@H]1c1ccc(C#N)cc1,0.116,0.255,-0.0181,0.707,1.35,1.32,1.22,-0.793 (inactive),0.313,0.144
CC(C)N1C(=O)C[C@@](C(=O)NCCN2CCOCC2)(c2ccc([N+](=O)[O-])cc2)[C@H]1c1ccc(CO)cc1,0.489,-0.32,-0.21,-0.692,-0.575,0.543,0.851,1.08 (inactive),-1.1,-0.0708
CCCCC(O)C1C=CC2C(=O)N(c3ccccc3)C(=O)C2N1Nc1ccc(C#N)cc1 (stereo not given),0.805,-0.472,-0.074,0.226,1.27,1.9,1.41,0.662 (inactive),0.941,-0.112
C#CCN1[C@@H](Cc2ccccc2)C(=O)O[C@H](Cc2ccccc2)[C@@H]1/C=C/C1CC1,-0.733,0.819,-0.0807,0.289,-0.271,-0.151,0.86,-3.46 (inactive),0.426,0.198
COC(=O)[C@@]1(Cc2ccc(F)cc2)[C@H]2c3cc(C(=O)N(C)C)n(C)c3C[C@H]2CN1C(=O)c1ccccc1,-0.187,-0.609,0.0364,1.08,1.58,1.12,1.16,0.736 (inactive),0.229,0.0677
Cc1ccc(F)cc1S(=O)(=O)N[C@H]1CCN(Cc2ccc(OC(C)C)cc2)C1,-0.347,0.325,-0.201,-0.0293,-0.563,-0.0273,0.629,-1.84 (inactive),0.101,-0.132
C[N+](C)(C)CCCC[C@@H]1NC(=O)[C@H]2C[C@@H](C(=O)NCCCCCNC(=O)CS)[C@@H](c3cccc(OCCO)c3)N2C1=O,-0.121,0.348,-0.102,0.0107,-0.324,1.5,0.785,-0.474 (inactive),0.0685,0.0373
N#Cc1ccc(NN2C(C(O)C3CC=CCC3)C=CC3C(=O)N(c4ccccc4)C(=O)C32)cc1 (stereo not given),0.076,-0.902,-0.073,0.39,1.5,1.89,1.29,0.474 (inactive),1.28,-0.0427
O=C1O[C@H](c2ccccc2)[C@H](c2ccccc2)N2[C@H]1[C@@H](C(=O)O)[C@]1(C(=O)Nc3ccc(C#CCCO)cc31)[C@H]2c1ccc(OCCO)cc1,0.282,1.12,-0.12,0.826,0.89,1.86,1.28,-0.708 (inactive),0.101,0.189

SMILES,composite z-score [1],composite z-score [2],composite z-score [3],composite z-score [4],composite z-score [5],composite z-score [6],composite z-score [7],z-score [8],composite z-score [9],composite z-score [10]
COc1ccc(C(=O)Nc2ccc(CN3C(=O)[C@@]4(O[C@@H](CCn5cc(CCO)nn5)[C@H]([Si](C)(C)c5ccc(OC)cc5)[C@H]4C)c4ccccc43)cc2)cc1,-0.249,0.269,-0.0613,0.462,0.534,0.587,1.16,-3.59 (inactive),0.859,-0.137
COc1ccc([Si](C)(C)[C@H]2[C@H](CC(=O)N3Cc4ccccc4C[C@H]3CO)O[C@@]3(C(=O)N(C)c4c(Br)cc(C)cc43)[C@@H]2C)cc1,-0.0669,0.403,-0.119,0.333,0.363,1.05,1.11,-4.4 (inactive),0.334,-0.132
CCOC(=O)C[C@H]1[C@H](OC(=O)c2cc3ccccc3oc2=O)[C@@H](NC(=O)CC(C)C)c2cc(OCCCO)ccc2N1C(=O)Cc1ccc(OC)cc1,-0.699,-0.115,-0.114,0.499,0.508,0.324,0.49,-0.509 (inactive),0.479,-0.201
COC(=O)C1(Cc2ccccc2)C=C2C(=C(C)C(=O)C2C)CN1 (stereo not given),0.601,0.158,-0.0032,0.137,1.01,0.643,0.635,0.0369 (inactive),0.66,-0.199
CC1CC/C=C\[C@H]2OC34C=CCN(Cc5ccccc5)C(=O)[C@H]3N(CCCCCCO)C(=O)[C@@H]4C2C(=O)O1 (stereo not given in full),0.261,0.96,-0.116,-0.994,-0.763,1.91,1.19,-0.1 (inactive),-0.696,-0.226
COC(=O)[C@@]1(Cc2ccc(OC)cc2)[C@H]2c3cc(C(=O)N4CCCC4)n(Cc4ccc(Cl)c(C(F)(F)F)c4)c3C[C@H]2CN1C(=O)c1ccccc1,0.608,0.673,0.243,0.437,1.64,2,0.605,-2.87 (inactive),1.53,0.132
C[N+](C)(C)CCCC[C@@H]1NC(=O)[C@@H]2C[C@H](C(=O)NCc3ccc(F)cc3)[C@H](c3ccc(O)cc3)N2C1=O,0.315,-0.4,-0.148,-0.447,-1.3,1.3,1.38,0.337 (inactive),-0.936,-0.201
CN(C)CCCC[C@@H]1NC(=O)[C@H]2C[C@@H](C(=O)O)[C@@H](c3ccc(O)cc3)N2C1=O,3.22,2.34,0.653,1.04,1.64,2.84,1.38,2.42 (inactive),3.29,1.38
CCCCC(O)C1C=CC2C(=O)N(c3ccccc3)C(=O)C2N1Nc1ccccc1 (stereo not given),0.436,-0.572,-0.0414,0.43,1.2,1.62,1.12,0.0165 (inactive),0.545,-0.137
O=C1O[C@H](c2ccccc2)[C@H](c2ccccc2)N2[C@H]1[C@@H](C(=O)N1CCN(c3ncccn3)CC1)[C@]1(C(=O)Nc3ccc(C#CCCO)cc31)[C@H]2c1ccc(O)cc1,-0.153,-0.162,0.0033,0.597,1.01,1.71,0.979,1.34 (inactive),0.0354,0.0373
CCCCCC1=C2CNC(CC(C)C)(C(=O)OC)C=C2C(C)C1=O (stereo not given),1.08,-0.176,0.185,0.0051,0.122,1.01,0.568,0.51 (inactive),0.404,3.31
COCCCNC(=O)[C@@]1(CCC(=O)OC(C)(C)C)COC(c2ccc(OCCCO)cc2)=N1,-0.0885,0.355,-0.0659,0.611,0.844,1.63,1.21,-0.604 (inactive),0.579,-0.12
C=CCC(OC(C)=O)[C@@H]1[C@@H](N(Cc2ccc(-c3ccccc3)cc2)C(=O)c2cccc3ccccc23)c2cc(OCCCO)ccc2N1C(=O)Cc1ccc(OC)cc1 (stereo not given in full),0.0714,-0.205,-0.108,-0.234,-0.559,-0.229,-0.757,-0.72 (inactive),0.165,3.52
C=CCC(OC(C)=O)[C@@H]1[C@@H](N(Cc2cccc3ccccc23)C(=O)Cc2ccc(OC)cc2)c2cc(OCCCO)ccc2N1C(=O)c1ccc2ccccc2c1 (stereo not given in full),0.175,0.737,-0.052,0.113,-0.451,-0.0627,-0.805,-1.75 (inactive),0.0737,-0.337
CCCCN1CC=CC23O[C@@H]4/C=C\CCCOC(=O)C4[C@H]2C(=O)N(C(CO)C(C)C)[C@@H]3C1=O (stereo not given in full),-0.1,0.0253,-0.101,0.728,-0.185,-0.164,1.47,0.723 (inactive),-0.228,-0.236
C=CCOC(=O)[C@H]1[C@@H]2C(=O)O[C@@H](c3ccccc3)[C@@H](c3ccccc3)N2[C@@H](c2ccc(OCCOC(=O)[C@@H]3C[C@@H]4C(=O)N[C@@H](CCCC[N+](C)(C)C)C(=O)N4[C@@H]3c3ccc(O)cc3)cc2)[C@]12C(=O)Nc1ccc(I)cc12,-0.291,0.857,0.0559,0.719,1.24,1.44,1.11,0.687 (inactive),0.365,-0.0088
